Measurements reported in the supplement of paper PMC11732987, “Enantioselective OTUD7B fragment discovery through chemoproteomics screening and high-throughput optimisation” (Communications Chemistry, 2025).

Key:
Assay in all cases: log2 ratio of Biotin-Ahx-Ub-VS probe labelling (fragment/DMSO); higher = less target engagement (more negative = stronger competition), active = hit call of the paper (q ≤ 0.05, log2 ratio ≤ -1)
Conditions in all cases: compound concentration: 200 uM; treatment time: 3 h
USP42 = biological target: T1, USP42 (UniProt Q9H9J4)
T1 sequence (whole entry): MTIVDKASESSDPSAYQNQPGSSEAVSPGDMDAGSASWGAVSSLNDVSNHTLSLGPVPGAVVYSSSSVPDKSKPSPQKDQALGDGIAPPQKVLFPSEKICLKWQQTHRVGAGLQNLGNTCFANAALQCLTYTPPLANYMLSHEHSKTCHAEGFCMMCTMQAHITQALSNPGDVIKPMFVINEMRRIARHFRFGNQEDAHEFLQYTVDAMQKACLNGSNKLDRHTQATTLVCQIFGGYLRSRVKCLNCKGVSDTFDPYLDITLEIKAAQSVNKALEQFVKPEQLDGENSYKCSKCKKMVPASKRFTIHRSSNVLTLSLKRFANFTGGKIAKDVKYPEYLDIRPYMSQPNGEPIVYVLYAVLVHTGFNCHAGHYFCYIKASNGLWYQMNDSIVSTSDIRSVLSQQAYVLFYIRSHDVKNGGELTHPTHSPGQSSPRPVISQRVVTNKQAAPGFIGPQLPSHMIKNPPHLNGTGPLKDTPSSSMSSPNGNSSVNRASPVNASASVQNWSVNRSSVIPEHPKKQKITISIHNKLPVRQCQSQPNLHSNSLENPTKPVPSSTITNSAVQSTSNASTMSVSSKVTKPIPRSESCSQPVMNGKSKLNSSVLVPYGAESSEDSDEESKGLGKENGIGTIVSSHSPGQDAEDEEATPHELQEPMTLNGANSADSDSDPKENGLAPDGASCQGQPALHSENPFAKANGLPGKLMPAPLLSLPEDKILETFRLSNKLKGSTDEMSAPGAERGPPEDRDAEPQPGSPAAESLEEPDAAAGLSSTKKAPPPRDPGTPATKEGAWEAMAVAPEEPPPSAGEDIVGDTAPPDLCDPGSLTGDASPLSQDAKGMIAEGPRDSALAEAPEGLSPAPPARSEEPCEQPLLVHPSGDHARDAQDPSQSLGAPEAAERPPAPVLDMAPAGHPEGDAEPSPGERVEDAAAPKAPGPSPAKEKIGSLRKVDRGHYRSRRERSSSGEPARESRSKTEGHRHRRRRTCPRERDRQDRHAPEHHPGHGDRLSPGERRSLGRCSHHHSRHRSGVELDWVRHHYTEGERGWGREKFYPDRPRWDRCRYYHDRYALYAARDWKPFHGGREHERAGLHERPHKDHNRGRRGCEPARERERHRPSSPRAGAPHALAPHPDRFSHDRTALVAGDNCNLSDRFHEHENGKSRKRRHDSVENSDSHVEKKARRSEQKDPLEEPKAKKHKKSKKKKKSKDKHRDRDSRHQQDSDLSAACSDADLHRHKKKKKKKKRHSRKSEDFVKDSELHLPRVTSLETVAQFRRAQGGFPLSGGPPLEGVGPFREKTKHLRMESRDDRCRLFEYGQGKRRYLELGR
Method in brief: (§1)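 HEK293T lysate (495 µg per sample, in Tris/CHAPS/IGEPAL buffer with protease inhibitors) was treated in triplicate with fragment at 200 µM or with DMSO for 3 h. It was then treated with Biotin-Ahx-Ub-VS (0.5 µM final) for 1 h. Labelled DUBs were NeutrAvidin-enriched, digested with LysC and trypsin, and run by diaPASEF LC-MS/MS. Spectronaut label-free quantities were global-median-normalised. Values are average log2 ratios fragment/DMSO by unpaired t-test, using proteins with ≥2 unique peptides.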

USP46 = USP46 (UniProt P62068)
Method in brief: as §1

USP47 = biological target: T2, USP47 (UniProt Q96K76)
T2 sequence (whole entry): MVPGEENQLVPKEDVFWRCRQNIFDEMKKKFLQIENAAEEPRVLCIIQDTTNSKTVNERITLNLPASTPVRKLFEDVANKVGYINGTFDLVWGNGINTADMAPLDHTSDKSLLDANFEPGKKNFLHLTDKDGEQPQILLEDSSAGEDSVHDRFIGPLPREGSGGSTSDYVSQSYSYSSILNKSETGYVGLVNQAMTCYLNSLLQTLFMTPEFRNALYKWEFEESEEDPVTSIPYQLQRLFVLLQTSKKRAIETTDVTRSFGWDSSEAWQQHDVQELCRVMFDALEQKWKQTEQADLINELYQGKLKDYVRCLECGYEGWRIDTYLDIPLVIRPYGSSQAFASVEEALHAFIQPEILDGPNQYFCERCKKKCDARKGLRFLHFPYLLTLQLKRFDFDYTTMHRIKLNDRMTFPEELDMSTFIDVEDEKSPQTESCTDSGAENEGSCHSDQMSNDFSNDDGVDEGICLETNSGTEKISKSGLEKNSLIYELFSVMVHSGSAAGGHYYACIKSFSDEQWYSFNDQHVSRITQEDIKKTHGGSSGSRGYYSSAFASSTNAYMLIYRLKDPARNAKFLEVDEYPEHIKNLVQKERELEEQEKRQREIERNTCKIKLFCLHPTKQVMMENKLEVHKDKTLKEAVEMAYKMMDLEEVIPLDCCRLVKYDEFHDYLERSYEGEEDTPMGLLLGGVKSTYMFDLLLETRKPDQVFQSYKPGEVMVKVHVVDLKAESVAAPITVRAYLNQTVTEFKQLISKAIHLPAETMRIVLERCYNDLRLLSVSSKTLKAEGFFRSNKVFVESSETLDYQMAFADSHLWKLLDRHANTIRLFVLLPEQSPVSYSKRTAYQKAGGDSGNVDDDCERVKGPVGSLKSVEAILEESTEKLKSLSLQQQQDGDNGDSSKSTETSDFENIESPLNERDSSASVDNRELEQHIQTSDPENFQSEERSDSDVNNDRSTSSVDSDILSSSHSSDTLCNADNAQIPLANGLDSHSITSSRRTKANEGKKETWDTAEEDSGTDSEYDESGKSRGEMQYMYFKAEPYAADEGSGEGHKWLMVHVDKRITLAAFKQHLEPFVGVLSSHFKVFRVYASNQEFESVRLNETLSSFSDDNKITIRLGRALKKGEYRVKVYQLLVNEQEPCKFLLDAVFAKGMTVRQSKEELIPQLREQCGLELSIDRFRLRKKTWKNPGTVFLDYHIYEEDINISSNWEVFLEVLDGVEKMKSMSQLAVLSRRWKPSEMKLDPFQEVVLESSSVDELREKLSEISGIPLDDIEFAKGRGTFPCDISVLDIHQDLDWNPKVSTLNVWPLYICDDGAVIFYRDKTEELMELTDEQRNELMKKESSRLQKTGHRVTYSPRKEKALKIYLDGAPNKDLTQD
Method in brief: as §1

USP48 = biological target: T3, USP48 (UniProt Q86UV5)
T3 sequence (whole entry): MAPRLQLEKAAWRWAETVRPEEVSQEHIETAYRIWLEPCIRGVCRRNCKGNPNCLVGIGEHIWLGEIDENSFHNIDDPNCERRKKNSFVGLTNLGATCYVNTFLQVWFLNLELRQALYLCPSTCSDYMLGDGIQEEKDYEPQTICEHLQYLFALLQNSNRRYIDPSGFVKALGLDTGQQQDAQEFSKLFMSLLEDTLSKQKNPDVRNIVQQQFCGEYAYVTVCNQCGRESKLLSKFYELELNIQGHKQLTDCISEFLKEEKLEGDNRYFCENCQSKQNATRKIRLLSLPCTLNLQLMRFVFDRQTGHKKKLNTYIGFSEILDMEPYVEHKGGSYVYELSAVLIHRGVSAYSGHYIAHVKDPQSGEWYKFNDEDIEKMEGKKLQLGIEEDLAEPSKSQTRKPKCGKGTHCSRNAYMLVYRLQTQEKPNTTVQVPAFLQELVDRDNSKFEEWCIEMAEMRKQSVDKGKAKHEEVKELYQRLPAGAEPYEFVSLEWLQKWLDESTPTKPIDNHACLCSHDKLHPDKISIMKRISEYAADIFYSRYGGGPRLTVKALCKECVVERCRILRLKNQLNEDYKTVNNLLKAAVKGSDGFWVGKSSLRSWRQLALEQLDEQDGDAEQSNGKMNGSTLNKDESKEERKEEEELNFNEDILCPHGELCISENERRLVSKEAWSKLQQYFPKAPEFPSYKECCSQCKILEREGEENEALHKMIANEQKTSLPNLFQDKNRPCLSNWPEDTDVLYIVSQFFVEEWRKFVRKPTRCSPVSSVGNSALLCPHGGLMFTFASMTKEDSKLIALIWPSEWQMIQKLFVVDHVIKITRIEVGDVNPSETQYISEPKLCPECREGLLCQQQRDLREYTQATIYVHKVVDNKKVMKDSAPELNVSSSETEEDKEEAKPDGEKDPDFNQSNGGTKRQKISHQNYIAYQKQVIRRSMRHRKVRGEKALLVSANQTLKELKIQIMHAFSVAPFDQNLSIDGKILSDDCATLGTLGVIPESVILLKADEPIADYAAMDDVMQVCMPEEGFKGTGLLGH
Method in brief: as §1

USP5 = biological target: T4, USP5 (UniProt P45974)
T4 sequence (whole entry): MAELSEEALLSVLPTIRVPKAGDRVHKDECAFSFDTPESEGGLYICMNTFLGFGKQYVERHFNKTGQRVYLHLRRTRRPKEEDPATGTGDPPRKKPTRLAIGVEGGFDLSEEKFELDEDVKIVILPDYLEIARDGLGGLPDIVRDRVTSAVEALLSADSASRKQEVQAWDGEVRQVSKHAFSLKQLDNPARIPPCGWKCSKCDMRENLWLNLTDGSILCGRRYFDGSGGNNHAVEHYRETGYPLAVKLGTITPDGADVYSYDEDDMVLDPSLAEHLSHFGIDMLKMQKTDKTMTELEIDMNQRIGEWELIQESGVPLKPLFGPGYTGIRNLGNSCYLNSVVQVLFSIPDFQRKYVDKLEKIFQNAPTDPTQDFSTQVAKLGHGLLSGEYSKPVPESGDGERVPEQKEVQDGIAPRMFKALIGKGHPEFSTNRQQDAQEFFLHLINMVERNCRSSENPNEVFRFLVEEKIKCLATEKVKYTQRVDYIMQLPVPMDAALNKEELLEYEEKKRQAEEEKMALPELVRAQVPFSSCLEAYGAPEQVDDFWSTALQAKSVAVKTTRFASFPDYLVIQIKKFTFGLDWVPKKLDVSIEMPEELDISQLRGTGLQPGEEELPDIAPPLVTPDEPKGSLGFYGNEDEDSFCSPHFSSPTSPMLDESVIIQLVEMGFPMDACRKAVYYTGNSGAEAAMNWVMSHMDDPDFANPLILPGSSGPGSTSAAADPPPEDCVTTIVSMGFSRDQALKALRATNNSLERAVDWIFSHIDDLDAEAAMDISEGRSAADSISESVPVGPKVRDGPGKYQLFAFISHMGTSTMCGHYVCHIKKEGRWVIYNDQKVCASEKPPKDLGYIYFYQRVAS
Method in brief: as §1

USP54 = USP54 (UniProt Q70EL1)
Method in brief: as §1

USP7 = USP7 (UniProt Q93009)
Method in brief: as §1

USP8 = biological target: T5, USP8 (UniProt P40818)
T5 sequence (whole entry): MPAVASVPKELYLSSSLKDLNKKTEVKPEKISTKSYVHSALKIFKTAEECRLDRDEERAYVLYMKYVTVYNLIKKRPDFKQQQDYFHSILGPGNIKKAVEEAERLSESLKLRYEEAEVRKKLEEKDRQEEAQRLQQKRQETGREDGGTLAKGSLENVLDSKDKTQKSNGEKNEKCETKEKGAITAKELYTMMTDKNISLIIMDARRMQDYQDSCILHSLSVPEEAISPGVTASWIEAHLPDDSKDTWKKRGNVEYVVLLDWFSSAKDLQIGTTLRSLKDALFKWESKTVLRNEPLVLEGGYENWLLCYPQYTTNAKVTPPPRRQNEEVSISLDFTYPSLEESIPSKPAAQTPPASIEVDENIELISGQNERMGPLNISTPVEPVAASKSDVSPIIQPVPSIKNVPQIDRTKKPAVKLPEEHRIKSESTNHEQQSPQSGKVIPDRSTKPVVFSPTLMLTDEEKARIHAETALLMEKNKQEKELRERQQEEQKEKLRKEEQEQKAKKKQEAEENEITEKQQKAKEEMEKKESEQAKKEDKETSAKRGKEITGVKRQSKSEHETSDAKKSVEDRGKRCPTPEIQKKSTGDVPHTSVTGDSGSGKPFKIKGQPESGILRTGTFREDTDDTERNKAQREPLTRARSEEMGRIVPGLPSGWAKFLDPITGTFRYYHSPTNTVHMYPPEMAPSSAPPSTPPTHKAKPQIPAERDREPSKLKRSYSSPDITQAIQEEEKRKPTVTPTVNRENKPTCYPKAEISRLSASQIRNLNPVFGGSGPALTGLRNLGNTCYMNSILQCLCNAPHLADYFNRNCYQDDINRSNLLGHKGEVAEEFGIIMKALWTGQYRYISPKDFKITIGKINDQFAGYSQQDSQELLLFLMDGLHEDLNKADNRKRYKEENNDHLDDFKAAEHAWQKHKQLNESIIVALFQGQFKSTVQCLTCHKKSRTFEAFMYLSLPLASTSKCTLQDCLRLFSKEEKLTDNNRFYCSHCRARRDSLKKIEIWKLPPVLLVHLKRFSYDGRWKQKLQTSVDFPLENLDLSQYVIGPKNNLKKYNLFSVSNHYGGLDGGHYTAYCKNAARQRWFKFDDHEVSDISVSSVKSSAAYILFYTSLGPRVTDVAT
Method in brief: as §1

USP9X = USP9X (UniProt Q93008)
Method in brief: as §1

UniProt O00487 = biological target: UniProt O00487
Method in brief: as §1

Measured: log2 ratio of Biotin-Ahx-Ub-VS probe labelling

Sequence of USP7 (Q93009 whole entry, looked up): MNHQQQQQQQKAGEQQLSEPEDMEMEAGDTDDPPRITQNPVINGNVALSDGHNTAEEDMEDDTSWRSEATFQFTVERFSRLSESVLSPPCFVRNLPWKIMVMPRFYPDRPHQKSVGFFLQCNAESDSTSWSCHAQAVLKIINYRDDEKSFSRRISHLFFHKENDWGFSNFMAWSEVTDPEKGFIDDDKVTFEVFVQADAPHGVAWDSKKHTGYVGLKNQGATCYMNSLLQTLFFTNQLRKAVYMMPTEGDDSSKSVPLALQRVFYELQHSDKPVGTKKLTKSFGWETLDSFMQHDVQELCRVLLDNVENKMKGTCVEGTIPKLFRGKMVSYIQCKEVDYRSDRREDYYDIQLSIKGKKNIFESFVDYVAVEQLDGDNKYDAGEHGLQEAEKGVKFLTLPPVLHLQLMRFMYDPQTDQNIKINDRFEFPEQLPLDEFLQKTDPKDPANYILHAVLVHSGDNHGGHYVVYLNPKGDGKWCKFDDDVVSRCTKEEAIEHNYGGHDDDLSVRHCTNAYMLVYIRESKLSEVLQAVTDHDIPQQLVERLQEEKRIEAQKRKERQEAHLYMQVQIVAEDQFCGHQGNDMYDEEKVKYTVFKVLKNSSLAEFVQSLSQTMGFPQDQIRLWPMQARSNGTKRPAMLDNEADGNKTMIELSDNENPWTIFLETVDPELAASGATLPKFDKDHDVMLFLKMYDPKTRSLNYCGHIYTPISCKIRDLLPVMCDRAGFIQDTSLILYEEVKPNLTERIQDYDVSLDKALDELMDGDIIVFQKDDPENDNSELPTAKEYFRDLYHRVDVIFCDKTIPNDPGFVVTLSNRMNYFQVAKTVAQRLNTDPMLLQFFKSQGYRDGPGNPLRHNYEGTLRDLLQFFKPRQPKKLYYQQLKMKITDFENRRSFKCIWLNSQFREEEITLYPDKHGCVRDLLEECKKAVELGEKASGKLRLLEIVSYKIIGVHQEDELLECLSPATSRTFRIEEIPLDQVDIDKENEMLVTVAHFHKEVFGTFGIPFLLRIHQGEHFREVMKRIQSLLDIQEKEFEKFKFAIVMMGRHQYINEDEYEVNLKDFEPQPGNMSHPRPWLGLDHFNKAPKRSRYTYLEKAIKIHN
Sequence of USP9X (Q93008 whole entry): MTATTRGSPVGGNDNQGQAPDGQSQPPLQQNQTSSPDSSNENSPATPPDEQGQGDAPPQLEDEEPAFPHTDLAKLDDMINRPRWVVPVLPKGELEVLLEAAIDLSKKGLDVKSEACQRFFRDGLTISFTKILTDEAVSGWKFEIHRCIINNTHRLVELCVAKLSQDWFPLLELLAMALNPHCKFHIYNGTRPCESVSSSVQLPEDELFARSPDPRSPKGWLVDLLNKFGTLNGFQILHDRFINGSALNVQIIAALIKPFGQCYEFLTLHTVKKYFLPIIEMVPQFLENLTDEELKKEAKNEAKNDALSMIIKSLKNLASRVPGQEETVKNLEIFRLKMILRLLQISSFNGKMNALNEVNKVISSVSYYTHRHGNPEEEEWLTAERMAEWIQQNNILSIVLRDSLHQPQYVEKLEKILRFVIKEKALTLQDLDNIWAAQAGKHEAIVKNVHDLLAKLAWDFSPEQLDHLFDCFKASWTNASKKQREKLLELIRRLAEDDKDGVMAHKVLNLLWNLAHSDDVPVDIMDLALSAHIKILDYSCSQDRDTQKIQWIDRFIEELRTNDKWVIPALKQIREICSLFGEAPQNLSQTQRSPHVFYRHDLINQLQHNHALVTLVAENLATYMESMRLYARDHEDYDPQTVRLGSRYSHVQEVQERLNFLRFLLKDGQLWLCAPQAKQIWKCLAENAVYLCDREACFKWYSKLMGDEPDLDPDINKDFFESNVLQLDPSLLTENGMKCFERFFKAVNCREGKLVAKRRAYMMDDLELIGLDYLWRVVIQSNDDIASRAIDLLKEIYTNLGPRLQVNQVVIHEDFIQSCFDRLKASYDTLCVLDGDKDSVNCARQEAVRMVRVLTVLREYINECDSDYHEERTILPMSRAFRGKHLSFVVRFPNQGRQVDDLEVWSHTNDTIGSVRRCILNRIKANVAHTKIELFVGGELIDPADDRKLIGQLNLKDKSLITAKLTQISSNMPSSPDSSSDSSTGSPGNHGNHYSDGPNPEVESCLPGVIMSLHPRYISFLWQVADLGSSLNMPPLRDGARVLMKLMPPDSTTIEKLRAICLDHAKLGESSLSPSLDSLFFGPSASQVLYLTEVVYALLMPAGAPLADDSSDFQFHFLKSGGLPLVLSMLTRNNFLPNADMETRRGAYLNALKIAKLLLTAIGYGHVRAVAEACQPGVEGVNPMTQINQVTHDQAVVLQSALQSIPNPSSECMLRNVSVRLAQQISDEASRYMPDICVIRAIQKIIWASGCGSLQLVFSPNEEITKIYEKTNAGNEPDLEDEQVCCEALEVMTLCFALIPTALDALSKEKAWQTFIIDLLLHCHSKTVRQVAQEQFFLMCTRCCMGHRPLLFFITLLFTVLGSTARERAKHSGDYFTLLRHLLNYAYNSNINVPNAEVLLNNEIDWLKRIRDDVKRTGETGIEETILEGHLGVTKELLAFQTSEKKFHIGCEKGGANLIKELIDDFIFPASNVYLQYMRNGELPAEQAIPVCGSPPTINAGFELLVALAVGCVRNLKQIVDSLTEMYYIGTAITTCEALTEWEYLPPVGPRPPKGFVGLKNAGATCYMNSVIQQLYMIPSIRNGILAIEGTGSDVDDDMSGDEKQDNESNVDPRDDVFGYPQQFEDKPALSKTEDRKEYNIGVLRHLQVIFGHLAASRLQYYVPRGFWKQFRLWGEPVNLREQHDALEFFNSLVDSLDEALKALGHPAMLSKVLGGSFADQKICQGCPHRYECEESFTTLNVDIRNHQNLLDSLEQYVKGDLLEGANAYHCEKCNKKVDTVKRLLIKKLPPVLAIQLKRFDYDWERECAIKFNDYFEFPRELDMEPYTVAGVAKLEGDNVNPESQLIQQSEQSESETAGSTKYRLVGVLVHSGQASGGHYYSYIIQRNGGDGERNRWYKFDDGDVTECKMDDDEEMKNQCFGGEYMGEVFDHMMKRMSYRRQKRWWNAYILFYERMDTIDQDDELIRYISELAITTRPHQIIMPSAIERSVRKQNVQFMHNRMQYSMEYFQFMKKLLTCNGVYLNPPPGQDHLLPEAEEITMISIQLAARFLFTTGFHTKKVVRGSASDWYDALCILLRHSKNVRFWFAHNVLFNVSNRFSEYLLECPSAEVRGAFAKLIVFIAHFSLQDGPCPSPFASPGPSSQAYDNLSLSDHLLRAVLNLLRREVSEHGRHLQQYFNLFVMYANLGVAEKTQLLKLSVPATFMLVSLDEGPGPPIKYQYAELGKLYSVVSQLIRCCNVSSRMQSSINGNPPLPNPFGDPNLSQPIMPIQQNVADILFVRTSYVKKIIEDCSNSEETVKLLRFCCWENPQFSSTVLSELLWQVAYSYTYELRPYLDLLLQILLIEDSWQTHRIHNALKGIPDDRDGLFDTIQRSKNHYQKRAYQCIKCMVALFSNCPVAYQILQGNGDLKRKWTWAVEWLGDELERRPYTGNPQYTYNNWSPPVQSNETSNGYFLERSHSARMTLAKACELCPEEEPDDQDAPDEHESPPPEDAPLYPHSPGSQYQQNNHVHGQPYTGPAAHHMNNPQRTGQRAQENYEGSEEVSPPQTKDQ
Sequence of USP46 (P62068 whole entry): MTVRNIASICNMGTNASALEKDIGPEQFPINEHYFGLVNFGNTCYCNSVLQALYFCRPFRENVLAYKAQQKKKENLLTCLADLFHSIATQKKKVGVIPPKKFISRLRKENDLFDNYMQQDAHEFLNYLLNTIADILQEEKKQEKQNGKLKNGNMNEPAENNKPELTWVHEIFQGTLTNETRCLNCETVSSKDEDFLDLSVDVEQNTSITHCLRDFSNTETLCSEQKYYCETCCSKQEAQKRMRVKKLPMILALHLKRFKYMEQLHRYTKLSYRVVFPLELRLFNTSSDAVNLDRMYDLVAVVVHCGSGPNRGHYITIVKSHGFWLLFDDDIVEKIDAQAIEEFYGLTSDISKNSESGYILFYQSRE
Sequence of UniProt O00487 (O00487 whole entry): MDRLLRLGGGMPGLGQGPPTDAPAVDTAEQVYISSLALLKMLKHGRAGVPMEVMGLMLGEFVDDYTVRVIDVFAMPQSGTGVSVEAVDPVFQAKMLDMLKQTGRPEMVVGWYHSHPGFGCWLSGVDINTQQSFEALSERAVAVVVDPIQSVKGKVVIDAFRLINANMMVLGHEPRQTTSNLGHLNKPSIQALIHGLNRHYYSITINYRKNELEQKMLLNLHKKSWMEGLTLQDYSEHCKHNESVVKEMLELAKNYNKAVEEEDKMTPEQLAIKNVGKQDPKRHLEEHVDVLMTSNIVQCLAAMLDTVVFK

CS(=O)(=O)c1ccc(CNC(=O)CCl)cc1
inactive: USP42 0.283 | USP46 -0.122 | USP47 -0.0551 | USP48 -0.0444 | USP5 -0.111 | USP54 0.392 | USP7 -0.145 | USP8 -0.0148 | USP9X -0.103 | UniProt O00487 -0.101
